HTT aggregate: reduces HttQ103-GFP aggregates in PC12 cells. PC12 HttQ103-GFP aggregates, Acumen cytometry, 40 h. Potency, µM (titrated, usually from 46.1 µM), most hits filed as inhibitors. 220,000 compounds, 1.1% hits; also: nearly all actives have a fitted effect of over 60% in size
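Using laser scanning cytometry, GFP-positive aggregates were counted after lysis of PC12 cells induced with 100 nM tebufenozide to express HTT exon 1 Q103–GFP. Compounds were tested in titration.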
ALDH1A1 inh: ALDH1A1 (human) enzyme inhibition. Potency, µM (titrated, usually from 75.3 µM), hits mostly inhibitors. P00352. 220,000 compounds, 7.3% hits. Purified ALDH1A1, NADH fluorescence, propionaldehyde substrate; active = well fitted inhibition curve with a large enough effect, not every such curve was filed as active; inconclusive = small, poorly fitted or top-dose-only effect, or another doubt; inactive = no such curve, though single readings can be large or run the other way
Target sequence (P00352 whole entry, looked up): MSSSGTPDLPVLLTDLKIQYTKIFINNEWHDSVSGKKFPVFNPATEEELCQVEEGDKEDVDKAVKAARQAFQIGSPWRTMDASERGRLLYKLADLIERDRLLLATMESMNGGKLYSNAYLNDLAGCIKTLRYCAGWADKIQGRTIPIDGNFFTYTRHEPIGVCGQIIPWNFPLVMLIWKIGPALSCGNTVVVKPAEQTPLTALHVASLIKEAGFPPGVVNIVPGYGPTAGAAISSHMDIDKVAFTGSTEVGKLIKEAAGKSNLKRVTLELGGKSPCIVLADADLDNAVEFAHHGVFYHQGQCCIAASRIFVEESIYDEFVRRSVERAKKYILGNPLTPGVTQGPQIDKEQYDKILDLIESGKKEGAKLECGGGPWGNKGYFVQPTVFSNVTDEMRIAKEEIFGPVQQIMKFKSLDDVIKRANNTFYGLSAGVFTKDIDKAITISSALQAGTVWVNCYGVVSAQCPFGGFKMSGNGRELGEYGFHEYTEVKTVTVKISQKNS
HTT cytoprotect: Huntington cell model cytoprotection by ATP luminescence; PC12 HTT-Q103 induced, cytoprotection, ATP luminescence, 40 h; Potency, µM (highest dose often 56.4 µM), usual class: activators; 230,000 compounds, 0.14% hits; also: nearly all actives have a fitted effect of over 45% in size
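PC12 cells with ecdysone-inducible HTT exon 1 Q103-GFP, induced with 100 nM tebufenozide and co-treated with library compounds in a dose series (1536-well, 1500 cells/well). Cytoprotection read as ATP content by ATPlite luminescence.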
Lamin A splicing: changes lamin A minigene splicing in HeLa cells. Potency, µM (doses to about 46.1 µM), usual class: inhibitors. AID 1487. 200,000 compounds, 0.01% hits. HeLa LMNA splicing GFP/RFP minigene ratio, 48 h; active = well fitted inhibition curve with a large enough effect in the signal ratio, with a control signal flat, not every such curve was filed as active; inconclusive = small, poorly fitted or top-dose-only effect, or effect the other way, or a change in a side signal; the % refers to the signal ratio
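S3 HeLa stable clones carrying a lamin A-EGFP splicing minigene plus DsRed2 were seeded at 600 cells/well in Opti-MEM with 2% FBS, pin-dosed and incubated 48 h at 37°C. Acumen cytometry (488 nm) gave the GFP/RFP total-intensity ratio.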
HPGD inh: HPGD (human) dehydrogenase inhibition; Potency, µM, actives largely listed as inhibitors; purified HPGD, NADH fluorescence kinetic, PGE2 substrate; 150,000 compounds, 4.3% hits; AID 894; active = well fitted inhibition curve with a large enough effect, not every such curve was filed as active; inconclusive = small, poorly fitted or top-dose-only effect, or another doubt; inactive = no such curve, though single readings can be large or run the other way
Target sequence (P15428 whole entry, looked up): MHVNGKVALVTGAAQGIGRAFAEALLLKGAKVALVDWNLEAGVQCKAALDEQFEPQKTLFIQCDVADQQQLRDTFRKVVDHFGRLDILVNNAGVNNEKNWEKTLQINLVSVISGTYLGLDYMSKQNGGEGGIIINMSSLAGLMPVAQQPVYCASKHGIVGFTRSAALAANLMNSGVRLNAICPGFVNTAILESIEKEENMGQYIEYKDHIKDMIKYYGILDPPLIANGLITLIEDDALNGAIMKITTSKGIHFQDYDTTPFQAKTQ
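20 nM HPGD preincubated 15 min at room temperature with compound in 50 mM Tris-HCl pH 8, 0.01% Tween 20. Started with 1 mM NAD+ and 30 uM prostaglandin E2; NADH fluorescence (360/450 nm) read 5 times over 30-s intervals, last minus first.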
Hits are given with their value; - = inactive; ? = inconclusive; . = not tested or not shown; ! = not active in a repeat; [ ] = another dose, or the depositor's remark. Rows were chosen to be rich in hits. Some 8.8% of all compounds tested hit in one or more screens of this group. Unless noted, calls follow the shape of the dose curve; as a rule, active = well fitted curve in the direction sought with a large enough effect; inconclusive = small, poorly fitted or top-dose-only effect, or another doubt; inactive = no such curve, though single readings can be large; an effect the other way counts as inactive or inconclusive.

SMILES | HTT aggregate | ALDH1A1 inh | HTT cytoprotect | Lamin A splicing | HPGD inh
O=C(CSCc1ccc(C(=O)O)cc1)Nc1ccccc1 | -[9.22 µM] | - | ? | - | .
Cc1cnc(C(=O)Nc2ccc(F)cc2)cn1 | - | 32µM | - | - | -
C=CCn1c(SCC(=O)c2cccs2)nc2sc(CC)cc2c1=O | ? | 3.55µM | - | ? | -
CCN1CCOC(CC(=O)Nc2cccc([N+](=O)[O-])c2)C1=O (stereo unspecified) | -[9.22 µM] | . | -[10 µM] | . | .
O=C1CS/C(=C\[N+](=O)[O-])N1c1ccccc1 | - | 5.01µM | - | - | -
COc1ccc(-c2csc(NC(C)=O)n2)cc1OC | - | ? | - | - | -
COc1ccc(OC)c2[nH]c(=O)c(CCNS(=O)(=O)c3ccccc3)cc12 | - | 7.1µM | - | - | -
N#CCCN1CCN(C(=S)c2ccc(-c3ccc(Cl)cc3)o2)CC1 | - | 4.5µM | - | ? | 20µM
Cc1cc(C)n2c(SCC(=O)Nc3ncc(C(F)(F)F)cc3Cl)nnc2n1 | - | 13µM | -[10 µM] | - | -
C/C(CCN1CCCc2nc(C)c(C)cc21)=N\OC[C@@H](O)[C@@H]1O[C@@H]2OC(C)(C)O[C@@H]2[C@H]1O | . | ? | -[10 µM] | . | .
COc1ccc(-c2csc(NC(=O)CN3C(=O)CCC3=O)n2)cc1OC | - | - | -[10 µM] | - | 28µM
CCCn1c(O)c(N=NC(=O)c2ccco2)c2ccccc21 | - | ? | -[10 µM] | ? | -
O=C(c1cc2ncc(Br)cn2n1)N1CCCCC1 | - | ? | - | . | .
CCn1ccc2c(OCC(=O)Nc3ccc(C(C)=O)cc3)cccc2c1=O | . | . | . | - | .
CCCNCc1cc(OC)c(OCc2ccccc2)cc1Br | - | - | - | - | .
CCOC(=O)c1[nH]c2ccc(Br)cc2c1NC(=O)CCN1CCC(C)CC1 | - | 11.2µM | - | - | -
CCCN1C(=O)/C(=C/c2cc(C)n(C)c2C)SC1=Nc1ccc(OCC)cc1 | - | 3.16µM | - | - | -
O=C(CCCC(=O)N1CCN(c2ccc([N+](=O)[O-])cc2)CC1)c1ccccc1 | - | 28µM | -[10 µM] | - | -
CCOC(=O)Cc1csc(NC(=O)NC2(C(F)(F)F)Oc3ccccc3O2)n1 | -[9.22 µM] | - | - | - | 35.5µM
CCCc1nc2c(nnn2Cc2ccccc2F)c(=O)[nH]1 | - | - | - | - | 28.2µM
COc1ccc(C(=O)Nc2ccccc2C(=O)O)cc1Cl | ? | ? | -[10 µM] | - | -
Cc1noc(C)c1-c1ccc2ncnc(NCc3cccnc3)c2c1 | . | - | - | 3.98µM | .
C=CCOC(=O)N[C@H](c1ccccc1)C(C(C)=O)C(C)=O | . | - | - | . | -
COc1ccc(S(=O)(=O)c2c(C)c(NS(=O)(=O)c3ccccc3)cc(C)c2O)cc1 | - | 8.91µM | - | . | .
O=C(O)c1ccc(N/N=C/c2ccc(C(F)(F)F)cc2)cc1 | - | ? | -[10 µM] | - | .
SMILES | HTT aggregate | ALDH1A1 inh | HTT cytoprotect | Lamin A splicing | HPGD inh
O=C(CSc1nnc(-c2ccc(O)cc2)n1Cc1ccco1)c1cccs1 | - | 14µM | - | - | ?
O=C(O)c1c(-c2nccc3ccccc23)[nH]c(-c2ccccc2)c1S(=O)(=O)O | . | ? | -[10 µM] | . | -
Nc1nnc(SCC(=O)Nc2sc3c(c2C(=O)c2ccccc2)CCCC3)s1 | - | 12.6µM | -[10 µM] | ? | -
COc1cc(C(=O)/C=C/Nc2ccc(NC(C)=O)cc2)cc(OC)c1OC | - | - | -[10 µM] | ? | 28µM
Nc1c(O)cccc1C(=O)C[C@@H](N)C(=O)O | . | - | - | - | -
O=C(c1csc2ccccc12)N1CCN(c2ccccn2)CC1 | - | ? | - | - | -
COc1cccc2c1Oc1ncccc1N(C(=O)Nc1ccc(F)c(Cl)c1)C2 | . | . | . | - | .
COc1ccc(C(=O)O/N=C/c2c(C(F)(F)F)nn(C)c2SCc2ccccc2Cl)cc1 | 10µM | - | - | - | -
O=C(Nc1sc2c(c1C(=O)O)CCC2)c1ccc(F)cc1 | - | - | - | - | .
COc1ccc(C(=O)NCCSc2ccc(C)cc2)cc1 | - | 10µM | -[10 µM] | - | -
CC(/C=N/n1c(-c2ccccn2)n[nH]c1=S)=C\c1ccccc1 | -[9.22 µM] | . | -[10 µM] | . | .
COc1ccc(-c2nnc(SCC(=O)Nc3cccc(F)c3)s2)cc1 | . | . | . | - | .
C[C@H](CO)NC(=O)[C@H](C)[C@H]1C[C@]1(C)[C@H](NC(=O)OCc1ccccc1)c1ccccc1 | - | 22µM | - | - | -
CCCn1c2ccccc2c2nnc(SCC(=O)Nc3ncccn3)nc21 | - | 7.08µM | - | - | -
COc1cc(C)nc2nc(SCc3ccccc3)nn12 | - | 14µM | - | - | -
c1ccc(-c2nnc3n2CCCC3)cc1 | - | - | - | - | 14.1µM
NCC(=O)Nc1ccccc1 | . | -[13.5 µM] | -[10 µM] | . | -
CCOC(=O)c1cccc(NC(=O)CCS(=O)(=O)c2cccc3nsnc23)c1 | - | 22µM | - | - | ?
Cc1ccc2c(c1C)NC(C(=O)O)C1CC=CC21 (stereo unspecified) | - | 13µM | -[10 µM] | ? | 10µM
COc1ccc(C(=O)N2CCC3(CC2)CN(c2ncccn2)C3)cc1 | . | ? | - | . | ?
COc1ccc(C(=O)Nc2ccc(S(=O)(=O)NC(C)(C)C)cc2)cc1[N+](=O)[O-] | - | 18µM | - | . | .
O=C(COC(=O)C1CC(=O)N(Cc2ccco2)C1)c1ccc(OC(=O)c2ccccc2)cc1 (stereo unspecified) | - | 14.1µM | -[10 µM] | - | 28.2µM
CCCS(=O)(=O)N1CCN(S(=O)(=O)c2ccccc2[N+](=O)[O-])CC1 | - | - | -[10 µM] | . | .
Cc1ccc(N(NC(=O)C(O)(c2ccccc2)c2ccccc2)C(=O)CCl)cc1 | 5µM | ? | -[10 µM] | - | 11µM
O=C(CCCCl)NC(=S)Nc1ccc(N2CCOCC2)cc1 | -[9.22 µM] | . | -[10 µM] | . | .
SMILES | HTT aggregate | ALDH1A1 inh | HTT cytoprotect | Lamin A splicing | HPGD inh
CC(C)(C)Cc1nnc(NC(=O)c2ccc([N+](=O)[O-])cc2)s1 | - | - | . | - | -
Cc1nn(-c2ccccc2)c2sc(C(=O)N(CC(=O)NC(C)(C)C)Cc3ccco3)cc12 | - | 25µM | -[10 µM] | - | -
CCSc1nnc(NC(=O)c2cccc(OCc3c(C)noc3C)c2)s1 | - | ? | -[10 µM] | ? | 25µM
Cc1ccc(C2(CC(=O)N3CCCC3)CCOC(C(C)C)C2)cc1 (stereo unspecified) | -[9.22 µM] | ? | - | - | -
S=c1[nH]nc(-c2ccccn2)n1/N=C/c1ccccc1 | - | - | . | - | ?
Cc1cccc(NC(=O)/C(=C\c2ccc([N+](=O)[O-])o2)NC(=O)c2ccc(Cl)cc2)c1 | - | 4.47µM | -[10 µM] | ? | -
CC(=O)c1cc2c(cc1O)OC(C)(C)C=C2 | . | ? | - | . | 25µM
O=C(O)COc1ccc(/C=C2\SC(=Nc3ccccc3)N(c3ccccc3)C2=O)cc1 | - | 18µM | - | . | .

Source: PubChem BioAssay (National Center for Advancing Translational Sciences (NCATS))
